These entries were drawn from the full list.
aSyn UTR act: Activators via SNCA 5'UTR binding, MLPCN | alpha-synuclein 5'UTR reporter, activators screen | activity score, % (tested at 7.5 µM), hits read low | 7.1% of 300,000 active | AID 1814; in the data active = activity score below about -60%
Numbers stand for hits; 0 = inactive; + = active, no number.

SMILES	aSyn UTR act
CCn1nccc1C(=O)Nc1ccc(Cl)cn1	-96.3
COc1ccc(-c2cc(-c3ccc(OC)c(OC)c3)n[nH]2)c(O)c1	-163
COc1cc(OC)c(C(=O)Nc2cccc(C(C)=O)c2)cc1OC	-78.2
COc1ccc2[nH]cc(C(=O)NCCc3ccccc3)c(=O)c2c1	-70.8
CC(=O)c1cccc(NC(=O)c2cnn(-c3ccccc3)c2C)c1	-181
Cc1cccc(CC(=O)NCC2CCCCC2)c1	-71.3
O=C(COc1ccc(/C=N/NC(=O)c2cc3ccccc3o2)cc1Br)Nc1ccccc1	0
O=C(Nc1cccc(Cl)c1)NC1CCCCC1	-121
Cc1ccc(OCC(=O)N2CCOCC2)cc1C	-68
Cc1nn(C)c(C)c1/C=C(/C(=O)C(C)(C)C)n1cncn1	0
O=C(NCC1CCCO1)c1c(O)c2c([nH]c1=O)CCCC2 (configuration not stated)	-112
O=C(NNC(=S)Nc1ccccc1)c1ccc2ncccc2c1	-97
CCOc1ccc(N/C(N)=N/c2nc(CSc3nnc(C)s3)cc(=O)[nH]2)cc1	0
NC(=O)N=Nc1c2[nH]c3ccccc3nc-2c2ccccc12	+
c1cncc(-c2nc(-c3ccc4c(c3)OCCO4)cs2)c1	-94
COc1ccccc1OCCNC(=O)c1cc(F)c(F)cc1Cl	-76
Cc1cc(NC(=O)C(=O)c2cn(C)c3ccccc23)no1	-72
Cc1oc(-c2ccc3c(c2)OCCO3)cc1C(=O)NCC(=O)O	-126
CN1CCN(c2ccc(NC(=O)COc3ccccc3)cc2Cl)CC1	-192
Cc1cc2c(C)nc(N/N=C/c3ccc(F)cc3)nc2o1	-72
C#CC(C)(C)NC(=O)c1ccc(-c2ccccc2F)cc1	-89.1
CC(=O)O[C@H]1C(=O)[C@]2(C)[C@H]([C@H](OC(=O)c3ccccc3)[C@]3(O)C[C@H](OC(=O)[C@H](O)[C@@H](NC(=O)c4ccccc4)c4ccccc4)C(C)=C1C3(C)C)[C@]1(OC(C)=O)CO[C@@H]1C[C@@H]2O	0
O=C(N/N=C\c1ccc2c(c1)OCO2)c1ccco1	-102.5
CC(C)(C)c1ccc(-c2noc(CCC(=O)NCC3CCCO3)n2)cc1 (configuration not stated)	0
Cc1ccc(/C=N/n2cc(-c3ccccc3)[nH]c2=S)s1	-169.4
SMILES	aSyn UTR act
COc1ccc(NC(=O)NC2CCCCC2C)cc1 (configuration not stated)	-81.0
O=C(Cc1ccccc1[N+](=O)[O-])Nc1ccc2c(c1)OCCO2	-100
c1ccc2oc(SCc3cn4ccsc4n3)nc2c1	-122.4
COc1ccccc1-c1nn2c(=O)cc(C)nc2s1	-72
COc1cccc(-n2cnc3sc(-c4ccccc4)cc3c2=O)c1	-183.9
CCCn1cnc2cc(NCc3ccccn3)ccc21	-71.1
COc1ccccc1NC(=O)c1sc(Cl)nc1C	-69
COc1cc(/C=N/NC(=O)CC2(C)OCCCO2)ccc1OCc1ccccc1	-65.0
CS(=O)(=O)N1N=C(c2ccccc2)CC1c1ccc2nccnc2c1 (configuration not stated)	-77.3
CC1CN(S(=O)(=O)c2cc(C(=O)NCCC3=CCCCC3)ccc2Cl)CC(C)O1 (configuration not stated)	-85
O=[N+]([O-])c1cc(N=Nc2ccc3ccccc3c2)ccc1O	-104
CCCc1c(C(=O)N/N=C/c2ccc(OCc3ccccc3)c(OC)c2)nnn1-c1nonc1N	-147.9
Cc1c(C(=O)Nc2ccccc2)cnn1-c1ccccc1	-68
COc1ccc(N=Nc2ccc(N)nc2N)cc1	-68
O=C(Nc1c(Cl)ccc2nsnc12)c1ccc([N+](=O)[O-])o1	-203
COc1ccc2c(c1)Cc1sc(NC(=O)c3cccs3)nc1-2	-242
Nc1nccc(/C=C/c2c(F)cccc2Cl)n1	-103
Cc1ccc(S(=O)(=O)N/N=C2/CC(c3ccccc3)Oc3ccccc32)cc1[N+](=O)[O-] (configuration not stated)	-106.4
CCN(CC)CCNC(=O)c1nn(-c2ccc(C)cc2)c(=O)c2c1c1ccccc1n2C	-64
COC(=O)c1sc(NC(=S)NC(=O)c2ccccc2F)nc1C	-151.8
Fc1cc(F)c2nc(N3CCCC3)sc2c1	-93
O=C(Nc1nc2ccc([N+](=O)[O-])cc2s1)C1CCCO1 (configuration not stated)	-153
CC(Cc1ccccc1)C(=O)NCc1nc2ccccc2s1 (configuration not stated)	-75.3
Cc1nc(NC(=O)C2CC2)sc1C(=O)Nc1ccccc1Cl	-164
CC(=O)Nc1ccc(SCCCC(=O)c2ccccc2)cc1	-161
SMILES	aSyn UTR act
CC1(C(=O)OCc2cc(=O)n3cc(Br)ccc3n2)CC1(Cl)Cl (configuration not stated)	-140.0
C=CCNc1nc(-c2ccc(Cl)cc2)cs1	-238
CN(C)c1ccc(N=Nc2cccc(F)c2)cc1	-106
O=C(O)c1ccc(N/N=C2/CCCc3ccccc32)cc1	-81.6
Cc1ccc(NC(=O)c2ccc(CSc3nnc(-c4ccncc4)n3C)cc2)cc1	-108
O=C(CCl)Nc1cccc2ncccc12	-95.4
Cc1cccc(/C(N)=N/OC(=O)c2ccc(F)cc2)c1	-141
Nc1ccc(-c2nnn(Cc3ccccc3F)n2)cc1	-71
CCc1cc2c(N=Nc3c(O)[nH]c4ccccc34)ncnc2s1	-62
CO/N=C/CC(=O)c1cnc(-c2ccc(Cl)cc2)s1	-79
CC(C)c1ccc(NC(=O)COc2ccccn2)cc1	-130
Cc1sc(NC(=O)C2C3CCC(O3)C2C(=O)O)nc1-c1ccc(CC(C)C)cc1 (configuration not stated)	-139.2
CC(=O)c1ccc(NC(=O)c2cccc(NC(=O)c3ccccc3)c2)cc1	-115.6
Cc1ccc2nc(NC(=O)C3CCN(S(=O)(=O)c4cnc[nH]4)CC3)sc2c1	-78
O=C(COc1ccccc1)Nc1ccc(N2CCCCC2)cc1	-74
O=C(Nc1ccccc1)Nc1ccc(Nc2ccccc2)cc1	-111
COc1ccc(NC(=O)c2ccccc2F)cc1Cl	-156.2
Cc1ccc(NC(=O)c2c(O)c3ccccc3n(C)c2=O)nc1	-98
Cn1ncc([N+](=O)[O-])c1C(=O)Nc1ccc(-c2nc3ccccc3o2)cc1	-130
COc1ccc(NC(=O)C/C(C)=N/NC(=O)c2ccccn2)c(OC)c1	-107
COc1ccc(C(=O)Nc2ccccc2C(=O)Nc2cc(C)ccn2)cc1	-107.3
CCOC(=O)C1=C(CSc2nc(-c3ccccc3)ccc2C#N)OC(N)=C(C#N)C1c1cccnc1 (configuration not stated)	-84
Cc1cccc(NC(=O)c2c(O)c3ccccc3n(C)c2=O)c1	-141
CN(C)c1ccc(/C=C(/C#N)C(=O)NCc2ccccc2)o1	-96.2
O=C(Nc1ccc(N2CCOCC2)c(Cl)c1)c1cc2ccccc2o1	-203.7
SMILES	aSyn UTR act
Clc1ccc(Br)cc1-c1nc(-c2ccncc2)no1	-188
N=c1c2c(n(Cc3cccc(Cl)c3)c3c1CCC3)CCCC2	0
COc1cccc(/C=C2\CCc3ccccc3C2=O)c1	-97
C=CCN1/C(=C2/SC(=S)N(C)C2=O)Sc2ccccc21	-65
O=C(NC(=S)Nc1ccc2[nH]ncc2c1)c1ccccc1	-115
Cc1nnc(SCc2ccc(F)cc2)s1	-69.0
Clc1cccc(Nc2nc(-c3ccncc3)cs2)c1	-159.3
O=c1c(/C=C(\O)c2ccc(F)cc2)nc2ccccc2n1-c1ccccc1	-130.0
COc1ccc(N=Cc2cccc(C)c2O)cc1Cl	-138.0
Cc1csc(NC(=O)CSc2ccccc2F)n1	-88
CCN(c1ccccc1)S(=O)(=O)c1ccc(C(=O)Nc2ccccn2)cc1	-76.3
N#Cc1c(NC(=O)C2CC2)sc2c1CCCCC2	-119
O=C(c1ccc(Br)cc1)c1coc2ccc(O)cc12	-92
